Screen size: about 5,500 compounds; about 2,000 (36%) were called active. Inconclusive results (about 18%) are left out. Cut-off read from the data, not from the text of the source: active = normalized growth mostly below about 0.91 (no sharp cut-off); inconclusive = no clear call, values can overlap the other calls; inactive = mostly above about 0.92. This is one part of the list.
Experiment: chemical genetic growth profiling, strain panel (AID 1159580);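 note: tested at 20 µM; growth read once vehicle control cultures reached saturation at 30 °C; 1 = growth at the plate median or of vehicle wells; lower values mean less growth of the strain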
Conditions: growth OD

Measured: normalized growth

CC(=O)O[C@H]1C[C@@]2(C)[C@H](c3ccoc3)OC(=O)[C@H]3O[C@]32[C@@]2(C)C1[C@]1(C)C(C[C@H]2OC(C)=O)C(C)(C)[C@H](OC(C)=O)C[C@@H]1OC(C)=O (some centres not stated)
active: S. cerevisiae deletion strains, locus YGL253W, strain hxk2, active compounds read low 0.907
inactive: S. cerevisiae deletion strains, locus YAL013W, strain DEP1, active compounds read low 0.999 | S. cerevisiae deletion strains, locus YAL021C, strain ccr4, active compounds read low 1.04 | S. cerevisiae deletion strains, locus YAL026C, strain drs2, active compounds read low 0.97 | S. cerevisiae deletion strains, locus YAL030W, strain snc1, active compounds read low 0.997 | S. cerevisiae deletion strains, locus YBL061C, strain skt5, active compounds read low 0.993 | S. cerevisiae deletion strains, locus YBR009C, strain hhf1, active compounds read low 1.05 | S. cerevisiae deletion strains, locus YBR021W, strain FUR4, active compounds read low 1.02 | S. cerevisiae deletion strains, locus YBR023C, strain chs3, active compounds read low 1 | S. cerevisiae deletion strains, locus YBR171W, strain sec66, active compounds read low 0.958 | S. cerevisiae deletion strains, locus YBR229C, strain ROT2, active compounds read low 0.949 | S. cerevisiae deletion strains, locus YBR231C, strain swc5, active compounds read low 1 | S. cerevisiae deletion strains, locus YBR279W, strain paf1, active compounds read low 0.998 | S. cerevisiae deletion strains, locus YCL011C, strain gbp2, active compounds read low 0.998 | S. cerevisiae deletion strains, locus YCL016C, strain dcc1, active compounds read low 1.05 | S. cerevisiae deletion strains, locus YCL029C, strain bik1, active compounds read low 0.971 | S. cerevisiae deletion strains, locus YCL061C, strain MRC1, active compounds read low 1 | S. cerevisiae deletion strains, locus YCL069W, strain vba3, active compounds read low 0.975 | S. cerevisiae deletion strains, locus YCR088W, strain abp1, active compounds read low 0.99 | S. cerevisiae deletion strains, locus YDL005C, strain med2, active compounds read low 0.968 | S. cerevisiae deletion strains, locus YDL035C, strain GPR1, active compounds read low 0.968 | S. cerevisiae deletion strains, locus YDL040C, strain nat1, active compounds read low 0.99 | S. cerevisiae deletion strains, locus YDL074C, strain BRE1, active compounds read low 0.999 | S. cerevisiae deletion strains, locus YDL101C, strain DUN1, active compounds read low 0.974 | S. cerevisiae deletion strains, locus YDL134C, strain PPH21, active compounds read low 0.986 | S. cerevisiae deletion strains, locus YDL185W, strain tfp1, active compounds read low 0.953 | S. cerevisiae deletion strains, locus YDL192W, strain arf1, active compounds read low 0.992 | S. cerevisiae deletion strains, locus YDR001C, strain nth1, active compounds read low 0.989 | S. cerevisiae deletion strains, locus YDR069C, strain doa4, active compounds read low 0.972 | S. cerevisiae deletion strains, locus YDR101C, strain arx1, active compounds read low 0.946 | S. cerevisiae deletion strains, locus YDR137W, strain rgp1, active compounds read low 1 | S. cerevisiae deletion strains, locus YDR159W, strain sac3, active compounds read low 0.918 | S. cerevisiae deletion strains, locus YDR162C, strain NBP2, active compounds read low 1.01 | S. cerevisiae deletion strains, locus YDR195W, strain ref2 0.981 | S. cerevisiae deletion strains, locus YDR297W, strain sur2, active compounds read low 0.982 | S. cerevisiae deletion strains, locus YDR318W, strain mcm21, active compounds read low 0.973 | S. cerevisiae deletion strains, locus YDR334W, strain swr1, active compounds read low 0.975 | S. cerevisiae deletion strains, locus YDR335W, strain msn5, active compounds read low 0.997 | S. cerevisiae deletion strains, locus YDR388W, active compounds read low 0.983 | S. cerevisiae deletion strains, locus YDR392W, strain spt3, active compounds read low 1 | S. cerevisiae deletion strains, locus YDR502C, strain sam2, active compounds read low 0.987 | S. cerevisiae deletion strains, locus YEL003W, strain gim4, active compounds read low 0.967 | S. cerevisiae deletion strains, locus YEL037C, strain rad23, active compounds read low 0.989 | S. cerevisiae deletion strains, locus YEL061C, strain CIN8 (second series), active compounds read low 0.978 | S. cerevisiae deletion strains, locus YEL061C, strain CIN8, active compounds read low 0.997 | S. cerevisiae deletion strains, locus YER015W, strain faa2, active compounds read low 0.997 | S. cerevisiae deletion strains, locus YER016W, strain bim1, active compounds read low 0.98 | S. cerevisiae deletion strains, locus YER110C, active compounds read low 0.974 | S. cerevisiae deletion strains, locus YER111C, strain swi4, active compounds read low 0.979 | S. cerevisiae deletion strains, locus YER155C, strain BEM2 (second series), active compounds read low 1.02 | S. cerevisiae deletion strains, locus YER155C, strain BEM2, active compounds read low 1.01 | S. cerevisiae deletion strains, locus YER167W, strain BCK2, active compounds read low 0.981 | S. cerevisiae deletion strains, locus YFR010W, strain ubp6, active compounds read low 0.955 | S. cerevisiae deletion strains, locus YGL078C, strain dbp3, active compounds read low 0.972 | S. cerevisiae deletion strains, locus YGL086W, strain mad1, active compounds read low 0.996 | S. cerevisiae deletion strains, locus YGL167C, strain pmr1, active compounds read low 0.99 | S. cerevisiae deletion strains, locus YGL173C, strain kem1, active compounds read low 0.964 | S. cerevisiae deletion strains, locus YGL227W, strain vid30, active compounds read low 0.983 | S. cerevisiae deletion strains, locus YGL240W, strain doc1, active compounds read low 0.978 | S. cerevisiae deletion strains, locus YGL248W, strain PDE1, active compounds read low 0.989 | S. cerevisiae deletion strains, locus YGR135W, strain pre9, active compounds read low 1 | S. cerevisiae deletion strains, locus YGR252W, strain gcn5, active compounds read low 0.94 | S. cerevisiae deletion strains, locus YHR013C, strain ard1, active compounds read low 1.01 | S. cerevisiae deletion strains, locus YHR027C, strain rpn1, active compounds read low 0.993 | S. cerevisiae deletion strains, locus YHR030C, strain SLT2, active compounds read low 0.991 | S. cerevisiae deletion strains, locus YHR079C, strain IRE1 (second series), active compounds read low 0.991 | S. cerevisiae deletion strains, locus YHR094C, strain hxt1, active compounds read low 0.975 | S. cerevisiae deletion strains, locus YHR129C, strain ARP1, active compounds read low 0.995 | S. cerevisiae deletion strains, locus YHR142W, strain chs7, active compounds read low 1 | S. cerevisiae deletion strains, locus YHR200W, strain rpn10, active compounds read low 0.977 | S. cerevisiae deletion strains, locus YIL066C, strain RNR3, active compounds read low 0.949 | S. cerevisiae deletion strains, locus YIL073C, strain SPO22, active compounds read low 0.949 | S. cerevisiae deletion strains, locus YIL125W, strain kgd1, active compounds read low 0.983 | S. cerevisiae deletion strains, locus YIR030C, strain dcg1, active compounds read low 0.981 | S. cerevisiae deletion strains, locus YJL092W, strain hpr5, active compounds read low 0.973 | S. cerevisiae deletion strains, locus YJL095W, strain BCK1 (second series), active compounds read low 0.977 | S. cerevisiae deletion strains, locus YJL095W, strain BCK1, active compounds read low 1.02 | S. cerevisiae deletion strains, locus YJL115W, strain asf1, active compounds read low 0.987 | S. cerevisiae deletion strains, locus YJL129C, strain trk1, active compounds read low 0.966 | S. cerevisiae deletion strains, locus YJL134W, strain LCB3, active compounds read low 0.989 | S. cerevisiae deletion strains, locus YJL154C, strain vps35, active compounds read low 0.996 | S. cerevisiae deletion strains, locus YJL164C, strain tpk1, active compounds read low 1.02 | S. cerevisiae deletion strains, locus YJL166W, strain qcr8, active compounds read low 0.976 | S. cerevisiae deletion strains, locus YJL168C, strain set2, active compounds read low 0.99 | S. cerevisiae deletion strains, locus YJL187C, strain SWE1 (second series), active compounds read low 0.976 | S. cerevisiae deletion strains, locus YJR043C, strain POL32, active compounds read low 0.974 | S. cerevisiae deletion strains, locus YKL009W, strain mrt4, active compounds read low 0.912 | S. cerevisiae deletion strains, locus YKL068W, active compounds read low 0.978 | S. cerevisiae deletion strains, locus YKL085W, strain MDH1 (second series), active compounds read low 0.973 | S. cerevisiae deletion strains, locus YKL085W, strain MDH1, active compounds read low 0.973 | S. cerevisiae deletion strains, locus YKL160W, strain elf1, active compounds read low 1.05 | S. cerevisiae deletion strains, locus YKR001C, strain vps1, active compounds read low 0.982 | S. cerevisiae deletion strains, locus YKR026C, strain gcn3, active compounds read low 0.978 | S. cerevisiae deletion strains, locus YKR091W, strain srl3, active compounds read low 0.995 | S. cerevisiae deletion strains, locus YLL001W, strain dnm1, active compounds read low 0.977 | S. cerevisiae deletion strains, locus YLL026W, active compounds read low 0.974 | S. cerevisiae deletion strains, locus YLL041C, strain sdh2, active compounds read low 0.998 | S. cerevisiae deletion strains, locus YLR027C, strain aat2, active compounds read low 0.965 | S. cerevisiae deletion strains, locus YLR039C, strain RIC1, active compounds read low 0.959 | S. cerevisiae deletion strains, locus YLR058C, strain SHM2, active compounds read low 0.978 | S. cerevisiae deletion strains, locus YLR102C, strain apc9, active compounds read low 0.979 | S. cerevisiae deletion strains, locus YLR221C, strain rsa3, active compounds read low 0.987 | S. cerevisiae deletion strains, locus YLR258W, strain gsy2, active compounds read low 1.02 | S. cerevisiae deletion strains, locus YLR262C, strain YPT6 (second series), active compounds read low 1.03 | S. cerevisiae deletion strains, locus YLR268W, strain sec22, active compounds read low 0.975 | S. cerevisiae deletion strains, locus YLR320W, strain mms22, active compounds read low 0.999 | S. cerevisiae deletion strains, locus YLR342W, strain FKS1, active compounds read low 0.995 | S. cerevisiae deletion strains, locus YLR357W, strain rsc2, active compounds read low 1.01 | S. cerevisiae deletion strains, locus YLR370C, strain arc18, active compounds read low 0.961 | S. cerevisiae deletion strains, locus YLR371W, strain rom2, active compounds read low 0.982 | S. cerevisiae deletion strains, locus YLR384C, strain iki3, active compounds read low 1.01 | S. cerevisiae deletion strains, locus YLR418C, strain cdc73, active compounds read low 1.01 | S. cerevisiae deletion strains, locus YML016C, strain PPZ1, active compounds read low 0.984 | S. cerevisiae deletion strains, locus YML032C, strain rad52, active compounds read low 0.977 | S. cerevisiae deletion strains, locus YML120C, strain ndi1, active compounds read low 1.02 | S. cerevisiae deletion strains, locus YML124C, strain tub3, active compounds read low 0.993 | S. cerevisiae deletion strains, locus YMR058W, strain fet3, active compounds read low 0.988 | S. cerevisiae deletion strains, locus YMR078C, strain ctf18, active compounds read low 0.955 | S. cerevisiae deletion strains, locus YMR125W, strain sto1, active compounds read low 1.02 | S. cerevisiae deletion strains, locus YMR129W, active compounds read low 0.985 | S. cerevisiae deletion strains, locus YMR205C, strain PFK2, active compounds read low 1.01 | S. cerevisiae deletion strains, locus YMR223W, strain ubp8, active compounds read low 0.991 | S. cerevisiae deletion strains, locus YMR231W, strain pep5, active compounds read low 0.979 | S. cerevisiae deletion strains, locus YMR263W, strain SAP30, active compounds read low 0.969 | S. cerevisiae deletion strains, locus YMR307W, strain GAS1, active compounds read low 1.05 | S. cerevisiae deletion strains, locus YNL067W, strain RPL9B, active compounds read low 0.996 | S. cerevisiae deletion strains, locus YNL071W, strain lat1, active compounds read low 0.999 | S. cerevisiae deletion strains, locus YNL128W, strain TEP1, active compounds read low 0.971 | S. cerevisiae deletion strains, locus YNL153C, strain GIM3, active compounds read low 0.985 | S. cerevisiae deletion strains, locus YNL209W, strain ssb2, active compounds read low 0.992 | S. cerevisiae deletion strains, locus YNL233W, strain BNI4, active compounds read low 1 | S. cerevisiae deletion strains, locus YNL248C, strain rpa49, active compounds read low 0.984 | S. cerevisiae deletion strains, locus YNL250W, strain rad50, active compounds read low 0.97 | S. cerevisiae deletion strains, locus YNL271C, strain bni1, active compounds read low 0.979 | S. cerevisiae deletion strains, locus YNL298W, strain CLA4, active compounds read low 0.968 | S. cerevisiae deletion strains, locus YNL307C, strain MCK1, active compounds read low 0.991 | S. cerevisiae deletion strains, locus YNL322C, strain KRE1 (second series), active compounds read low 0.985 | S. cerevisiae deletion strains, locus YNR049C, strain mso1, active compounds read low 0.985 | S. cerevisiae deletion strains, locus YNR052C, strain pop2, active compounds read low 0.98 | S. cerevisiae deletion strains, locus YOL006C, strain TOP1, active compounds read low 0.959 | S. cerevisiae deletion strains, locus YOL012C, strain htz1 1.13 | S. cerevisiae deletion strains, locus YOL147C, strain pex11, active compounds read low 0.987 | S. cerevisiae deletion strains, locus YOR001W, strain rrp6, active compounds read low 0.919 | S. cerevisiae deletion strains, locus YOR061W, strain CKA2, active compounds read low 0.966 | S. cerevisiae deletion strains, locus YOR069W, strain VPS5, active compounds read low 0.992 | S. cerevisiae deletion strains, locus YOR070C, strain gyp1, active compounds read low 1 | S. cerevisiae deletion strains, locus YOR080W, strain dia2, active compounds read low 0.963 | S. cerevisiae deletion strains, locus YOR083W, strain WHI5, active compounds read low 1.04 | S. cerevisiae deletion strains, locus YOR106W, strain vam3, active compounds read low 1.03 | S. cerevisiae deletion strains, locus YOR136W, strain idh2, active compounds read low 0.974 | S. cerevisiae deletion strains, locus YOR144C, strain elg1, active compounds read low 0.989 | S. cerevisiae deletion strains, locus YOR184W, strain ser1, active compounds read low 0.966 | S. cerevisiae deletion strains, locus YOR265W, strain rbl2, active compounds read low 0.951 | S. cerevisiae deletion strains, locus YOR270C, strain vph1, active compounds read low 0.879 | S. cerevisiae deletion strains, locus YOR290C, strain snf2, active compounds read low 1.05 | S. cerevisiae deletion strains, locus YOR316C, strain cot1, active compounds read low 0.982 | S. cerevisiae deletion strains, locus YPL051W, strain arl3, active compounds read low 0.995 | S. cerevisiae deletion strains, locus YPL055C, strain LGE1, active compounds read low 0.964 | S. cerevisiae deletion strains, locus YPL078C, strain atp4, active compounds read low 1.05 | S. cerevisiae deletion strains, locus YPL106C, strain sse1, active compounds read low 1.03 | S. cerevisiae deletion strains, locus YPL240C, strain hsp82, active compounds read low 0.986 | S. cerevisiae deletion strains, locus YPR119W, strain clb2, active compounds read low 0.983 | S. cerevisiae deletion strains, locus YPR141C, strain kar3, active compounds read low 0.984 | S. cerevisiae deletion strains, locus YPR163C, strain tif3, active compounds read low 0.989 | S. cerevisiae deletion strains, locus YPR167C, strain met16, active compounds read low 0.984 | S. cerevisiae deletion strains, strain wtn01, active compounds read low 0.94 | S. cerevisiae strains, strain wild type, active compounds read low 0.993
